In all, about 190,000 compounds went through this assay and about 930 (0.49%) were called active. The list shows a part of the results. Measured potencies and affinities stand elsewhere. A number with no mark means an inactive call.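 How the source made its calls: active means z-score of insulin promoter reporter brightness in nuclei below -3 at 5 µM, with at least 500 cells counted; inconclusive means wells with under 500 cells, flagged as toxic or sparse; inactive means the rest.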
Experiment: insulin promoter down-regulators in MIN6 cells, imaging, high-content screening, mouse beta cells (AID 1628)
Settings: MIN6 insulin promoter GFP reporter, at 5 µM, hits give low values

Compound | z-score
Cc1cc(N2CCCC2)ccc1/C=C1/C(=O)N(C)C(=S)N1C | 3.32
CCN(Cc1ccccc1)C(c1cccs1)c1nnnn1C1CCCCC1 (stereo unspecified) | -3 (active)
CCCN1C=CC(=C/C=C(\C#N)C(=O)OCC)C=C1 | 3.98
CCOC(=O)/C(=C\C=C1/Sc2cc(OCC)c(OCC)cc2N1CC)C(C)=O | 16.7
CCCCNC(=O)CSc1cc(=O)n(C)c2ccccc12 | -4.57 (active)
CCOc1ccc2[nH]c(=O)c(CN(CCc3ccccc3)C(=O)N3CCOCC3)cc2c1 | 5.49
Cc1ccc(S(=O)(=O)Cn2nnnc2C(CC(C)C)N2CCN(c3ccccc3)CC2)cc1 (stereo unspecified) | -4.77 (active)
COc1ccccc1C(=O)NNC(=O)C(=O)NC(C)(C)C | 3.28
CC1Cc2ccccc2N1S(=O)(=O)c1cccs1 (stereo unspecified) | -6.66 (active)
CS(=O)(=O)Nc1ccc(C(=O)Nc2ccccc2C(=O)N2CCCC2)cc1 | -4.1 (active)
O=Cc1sc(Nc2ccccc2)nc1Cl | 3.66
CCCCn1nc(-c2ccccc2)c2nc3ccccc3nc21 | 3.11
NC(=O)c1ccc(NC(=O)COC(=O)c2c3c(nc4ccccc24)/C(=C\c2cccs2)CCC3)cc1 | -3.07 (active)
O=S(=O)(NCc1csc(-c2ccccc2)n1)c1ccc(Cl)s1 | 0.86
COc1cc(OC)cc(C(=O)N2CCC(N3CCCCCC3)CC2)c1 | 1.84
N/C(=N\OC(=O)N1c2ccccc2Sc2ccccc21)c1ccccc1 | -3.28 (active)
Cc1oc(C)c2c(=O)ccc3c(c12)OC(N)=C(C#N)C3c1ccc(F)cc1 (stereo unspecified) | 3.56
COC(=O)c1ccnc(SCC(=O)c2ccccc2)c1 | -3.59 (active)
CC(C)OC(=O)c1c2c(n3ccccc13)C(=O)c1ccccc1C2=O | 11.7
N#C/C(=C/c1ccc(N2CCCCC2)o1)C(=O)Nc1ccc(Cl)cc1 | 17.2
Cc1ccc(NC(=O)/C=C/c2ccc([N+](=O)[O-])s2)cc1 | 16.6

Compound | z-score
CC1=NN(c2ccccc2)C(=O)C1/C=C1\NC(=S)NC1=O (stereo unspecified) | 3.53
CN(C)C(=O)C12CCC(C)(c3nc4ccccc4nc31)C2(C)C (stereo unspecified) | 3.42
Cc1ccc(-c2noc(CSc3nnnn3-c3ccccc3)n2)cc1 | 2.35
Cc1ccc(/C=[N+](\[O-])c2ccc(N(C)C)cc2)c2nsnc12 | 4.9
COc1ccc(CN2C(=O)/C(=C/c3ccc(-c4ccc(Cl)c(C(=O)O)c4)o3)SC2=S)cc1 | 5.56
O=C(CC12CC3CC(CC(C3)C1)C2)NCC(=O)N1CCc2ccccc2C1 | 3.34
CC(C)Oc1ccccc1C1CC(=O)Nc2cc3c(cc21)OCCO3 (stereo unspecified) | -4.18 (active)
Cc1oc2ncnc(N)c2c1C | 0.96
O=[N+]([O-])c1ccc(-c2ccc(/C=N/Nc3nc(N4CCCCC4)nc(N4CCCCC4)n3)o2)cc1 | 5.14
CN(C)c1ccc(/C=C2\CCC/C(=C\c3ccccc3)C2=O)cc1 | 3.4
COc1ccccc1N1C(=O)CC(Sc2n[nH]c(-c3cccc(C)c3)n2)C1=O (stereo unspecified) | -5.2 (active)
CSc1ccccc1C(=O)NC1CCCC1 | -5.87 (active)
CC(=O)Cc1cc(O)c2ccccc2c1OC(=O)c1ccc(Br)cc1 | 8.75
O=C(Nc1ccc(Cl)cn1)c1ccc([N+](=O)[O-])o1 | -3.08 (active)
COc1ccc(Nc2ncnc3c2cnn3Cc2ccccc2)cc1OC | -4.71 (active)
CN(C)c1ncc(S(=O)(=O)c2ccc(Cl)cc2)c(-c2ccccc2)n1 | -3.06 (active)
Cc1cccc(OCC2=N/C(=C\N(C)C)C(=O)O2)c1 | 2.11
Cc1nc2ccccc2nc1N/N=C/c1ccc(O)cc1O | -3.3 (active)
COc1cc(C)c(CNc2ccc(OC)c(OC)c2)cc1C | -4.27 (active)
Cc1nn(C)cc1CNC(=O)c1cc2n(n1)C(C(F)(F)F)CC(c1cccs1)N2 (stereo unspecified) | -3.69 (active)
CCn1c(SCC(=O)Nc2nc3ccc(OC)cc3s2)nc2c1c(=O)n(C)c(=O)n2C | -3.33 (active)

Compound | z-score
Cc1ccc(-n2ncc(Br)c(Br)c2=O)cc1 | -4.97 (active)
c1csc(-c2ccnc3ncnn23)c1 | -4.89 (active)
CCCCN(CC)CCNC(=O)c1cc2c(C)nc3ccccc3c2o1 | 0.65
CC1CC(C)(C)Nc2ccc(N=O)cc21 (stereo unspecified) | 4.12
COc1ccc(C)cc1NC(=O)c1nnn(Cc2cccc(C(F)(F)F)c2)c1N | 3.48
Cc1ccc2nc(C)c(C(=O)O)cc2c1 | 3.57
COc1ccc2c(c1)C(=O)OC2CC(=O)O (stereo unspecified) | 0.37
COc1nc(OC)nc(N2CCC(C(=O)NCc3cccs3)CC2)n1 | 3.48
Cc1c(-c2cc(C(=O)O)on2)cnn1C | 1.94
COc1ccc(OCCC(=O)NC2CCCCC2)cc1 | -3.45 (active)
CCc1ccc(NC(=S)Nc2ccc3cn[nH]c3c2)cc1 | -5.26 (active)
O=C(c1csc2ccccc12)N1CCCCCC1 | -4.36 (active)
COC(=O)c1ccc(N2C(=O)CC(Sc3n[nH]c(C)n3)C2=O)cc1 (stereo unspecified) | 1.02
O=C(COc1ccc2ccccc2c1Br)Nc1ncn[nH]1 | 1.51
CSc1c(C#N)c(N)nc2sc(C(=O)c3ccc(Cl)c(Cl)c3)c(N)c12 | 5.56
CN(C)N(C)C(=O)C(O)(c1ccccc1)c1ccccc1 | -3.03 (active)
CCOc1ccc(N2CC(C(=O)NCc3ccc(F)cc3)CC2=O)cc1 (stereo unspecified) | -5.37 (active)
Cc1csc(NC(=O)CN(C)S(=O)(=O)c2cccc3cccnc23)n1 | 3.05
COCCN(CCOC)Cc1cc(=O)oc2cc3c(cc12)CCC3 | 3.14

Source: PubChem BioAssay AID1628 (Sanford-Burnham Center for Chemical Genomics, 2009)
